The supplement of paper PMC10849652
Targets with a hit are over-represented here; the source holds about 8,800 in all. About 0.5% of all pairs of compound and target were hits.

Tests used:
Assay in all cases: log2 fold change, soluble protein after heating vs DMSO (PISA); higher = thermal stabilisation; K562 lysate, 10 uM; active = over 0.2 and 3.5 SD of the protein, either way, in both replicates (recomputed)
[1] = compound: CN1CC[C@H](c2c(O)cc(O)c3c(=O)cc(-c4ccccc4Cl)oc23)[C@H](O)C1 [alvocidib]
Method in brief: (§1)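 Pellets of K562 cells were dounce-homogenised in PBS pH 7.4 with 1 mM MgCl2, and the crude extract was held at 1 mg/mL protein for a 30 min treatment with 10 μM compound. Aliquots were heated for 3 min over 48°C-58°C and pooled before NP-40 was added to 0.5% at 4°C. The supernatant from 21,000xg for 90 min was quantified by TMTpro 16plex LC-MS/MS with channel sums equalised. Values are reported from duplicates as log-two fold change in thermal stability relative to solvent controls.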

[2] = compound: CN1CCc2c(c3ccccc3n2Cc2ccc(C(=O)NO)cc2)C1 [Tubastatin A]
Method in brief: as §1

[3] = compound: CNC(=O)C1=CC=CC=C1NC2=NC(=NC=C2Cl)NC3=C(C=C(C=C3)N4CCOCC4)OC
Method in brief: as §1

[4] = compound: CNC(=O)c1ccc(Nc2ncc(C(F)(F)F)c(NCc3nccnc3N(C)S(C)(=O)=O)n2)cc1 [defactinib]
Method in brief: as §1

[5] = compound: CNc1nc(-c2ccc3c(N)n[nH]c3c2)cc(N2C[C@@H](C(=O)NC3CCCCC3)CC[C@H]2C)n1
Method in brief: as §1

[6] = compound: COC(=O)N[C@@H](C)CNc1nccc(-c2cn(C(C)C)nc2-c2cc(Cl)cc(NS(C)(=O)=O)c2F)n1 [encorafenib]
Method in brief: as §1

[7] = compound: COC(=O)[C@H](CCSC)NC(=O)C1=C(C=C(C=C1)NC[C@H](CS)N)C2=CC=CC=C2
Method in brief: as §1

[8] = compound: COc1cc(Nc2ncc3c(n2)-c2ccc(Cl)cc2C(c2c(F)cccc2OC)=NC3)ccc1C(=O)O [alisertib]
Method in brief: as §1

[9] = compound: COc1cc2nc(-c3cc(F)ccc3O)nc(N[C@@H]3CNC[C@H]3C(C)(C)O)c2cc1OC
Method in brief: as §1

[10] = compound: COc1cc2ncnc(Nc3ccc(F)c(Cl)c3)c2cc1OCCCN1CCOCC1 [gefitinib]
Method in brief: as §1

[11] = compound: CS(=O)(=O)CCNCc1ccc(-c2ccc3ncnc(Nc4ccc(OCc5cccc(F)c5)c(Cl)c4)c3c2)o1 [lapatinib]
Method in brief: as §1

[12] = compound: CS(=O)(=O)N1CCN(Cc2cc3nc(-c4cccc5[nH]ncc45)nc(N4CCOCC4)c3s2)CC1 [pictilisib]
Method in brief: as §1

[13] = compound: C[C@@H](Oc1cc(-c2cnn(C3CCNCC3)c2)cnc1N)c1c(Cl)ccc(F)c1Cl [crizotinib]
Method in brief: as §1

[14] = compound: C[C@H](C1=CC=C(C=C1)C(=O)NC2=C3C=CNC3=NC=C2)N
Method in brief: as §1

[15] = compound: C[C@H](Nc1ncnc2nc[nH]c12)c1cc2cccc(Cl)c2c(=O)n1-c1ccccc1 [duvelisib]
Method in brief: as §1

[16] = compound: Cc1cc(Nc2cc(CN3CCOCC3)c3nc(C)c(Cc4ccc(Cl)cc4F)n3n2)n[nH]1 [gandotinib]
Method in brief: as §1

[17] = compound: Cc1cc(Nc2cc(N3CCN(C)CC3)nc(Sc3ccc(NC(=O)C4CC4)cc3)n2)n[nH]1 [tozasertib]
Method in brief: as §1

[18] = compound: Cc1ccc(-n2nc(C(C)(C)C)cc2NC(=O)Nc2ccc(OCCN3CCOCC3)c3ccccc23)cc1 [doramapimod]
Method in brief: as §1

[19] = compound: Cc1ccc(NC(=O)c2ccc(CN3CC[C@H](N(C)C)C3)c(C(F)(F)F)c2)cc1Nc1nccc(-c2cncnc2)n1 [bafetinib]
Method in brief: as §1

[20] = compound: Cc1cccc(CC(=O)N2CCc3c2ccc(-c2cn(C)c4ncnc(N)c24)c3F)n1
Method in brief: as §1

Measured: log2 fold change

SLC39A11 (UniProt Q8N1S5)
Chain of UniProt Q8N1S5 (Q8N1S5 whole entry, looked up): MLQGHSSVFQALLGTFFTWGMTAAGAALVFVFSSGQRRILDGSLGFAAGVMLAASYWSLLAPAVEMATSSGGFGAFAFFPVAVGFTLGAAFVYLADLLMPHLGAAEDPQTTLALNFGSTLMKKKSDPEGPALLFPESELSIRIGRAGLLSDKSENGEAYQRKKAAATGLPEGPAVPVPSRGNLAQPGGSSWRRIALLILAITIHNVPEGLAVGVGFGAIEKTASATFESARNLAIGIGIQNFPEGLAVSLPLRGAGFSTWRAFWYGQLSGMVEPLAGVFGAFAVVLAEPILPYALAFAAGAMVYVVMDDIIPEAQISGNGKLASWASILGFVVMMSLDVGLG
inactive: [1] -0.02 | [2] -0.065 | [3] 0.107 | [4] 0.338 | [5] -0.111 | [6] -0.059 | [7] -0.23 | [8] -0.047 | [9] 0.097 | [10] 0.059 | [11] -0.054 | [12] 0.081 | [13] 0.081 | [14] -0.097 | [15] -0.002 | [16] 0.1 | [17] 0.178 | [18] -0.139 | [19] 0.022 | [20] 0.013

SLC25A36 (UniProt Q96CQ1)
inactive: [1] 0.024 | [2] -0.047 | [3] 0.048 | [4] 0.068 | [5] 0.029 | [6] 0.041 | [7] 0 | [8] 0.04 | [9] 0.049 | [10] 0.025 | [11] -0.019 | [13] 0.022 | [14] 0.029 | [15] -0.122 | [16] 0.024 | [17] -0.09 | [18] -0.011 | [20] -0.006

SMTN isoform 6 (UniProt P53814)
Chain of UniProt P53814 (P53814 whole entry, looked up): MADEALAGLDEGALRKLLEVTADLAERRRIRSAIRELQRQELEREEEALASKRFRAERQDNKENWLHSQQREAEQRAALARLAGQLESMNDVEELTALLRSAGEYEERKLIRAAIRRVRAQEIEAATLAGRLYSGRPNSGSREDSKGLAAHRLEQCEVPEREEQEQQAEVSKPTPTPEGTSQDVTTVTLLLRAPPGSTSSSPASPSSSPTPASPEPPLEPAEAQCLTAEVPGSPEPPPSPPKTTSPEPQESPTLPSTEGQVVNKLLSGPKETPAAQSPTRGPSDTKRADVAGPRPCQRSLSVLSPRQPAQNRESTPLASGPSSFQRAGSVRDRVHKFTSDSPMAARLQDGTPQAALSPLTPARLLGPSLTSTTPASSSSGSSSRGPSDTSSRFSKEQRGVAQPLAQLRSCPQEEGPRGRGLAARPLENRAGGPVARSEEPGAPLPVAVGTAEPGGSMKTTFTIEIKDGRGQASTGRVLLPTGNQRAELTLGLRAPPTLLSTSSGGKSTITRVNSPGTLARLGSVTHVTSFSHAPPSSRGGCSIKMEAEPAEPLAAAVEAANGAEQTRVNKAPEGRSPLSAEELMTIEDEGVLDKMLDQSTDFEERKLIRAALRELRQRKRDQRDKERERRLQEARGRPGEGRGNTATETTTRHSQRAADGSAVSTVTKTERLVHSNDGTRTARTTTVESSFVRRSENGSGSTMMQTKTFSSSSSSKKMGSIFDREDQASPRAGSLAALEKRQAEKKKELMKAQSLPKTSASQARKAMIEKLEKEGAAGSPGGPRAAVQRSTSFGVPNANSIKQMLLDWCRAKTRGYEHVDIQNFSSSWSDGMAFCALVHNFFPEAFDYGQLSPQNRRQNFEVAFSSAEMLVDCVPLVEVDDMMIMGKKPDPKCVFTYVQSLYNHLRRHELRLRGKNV
inactive: [1] -0.04 | [2] -0.019 | [3] 0.071 | [4] -0.103 | [5] -0.013 | [6] -0.002 | [7] -0.085 | [8] 0.055 | [9] -0.005 | [10] 0.005 | [11] 0.103 | [12] -0.042 | [13] -0.012 | [14] -0.06 | [15] 0.033 | [16] 0.032 | [17] 0.019 | [18] 0.006 | [19] 0.059 | [20] 0.028

SMARCA4 isoform 4 (UniProt P51532)
Chain of UniProt P51532 (P51532 whole entry, looked up): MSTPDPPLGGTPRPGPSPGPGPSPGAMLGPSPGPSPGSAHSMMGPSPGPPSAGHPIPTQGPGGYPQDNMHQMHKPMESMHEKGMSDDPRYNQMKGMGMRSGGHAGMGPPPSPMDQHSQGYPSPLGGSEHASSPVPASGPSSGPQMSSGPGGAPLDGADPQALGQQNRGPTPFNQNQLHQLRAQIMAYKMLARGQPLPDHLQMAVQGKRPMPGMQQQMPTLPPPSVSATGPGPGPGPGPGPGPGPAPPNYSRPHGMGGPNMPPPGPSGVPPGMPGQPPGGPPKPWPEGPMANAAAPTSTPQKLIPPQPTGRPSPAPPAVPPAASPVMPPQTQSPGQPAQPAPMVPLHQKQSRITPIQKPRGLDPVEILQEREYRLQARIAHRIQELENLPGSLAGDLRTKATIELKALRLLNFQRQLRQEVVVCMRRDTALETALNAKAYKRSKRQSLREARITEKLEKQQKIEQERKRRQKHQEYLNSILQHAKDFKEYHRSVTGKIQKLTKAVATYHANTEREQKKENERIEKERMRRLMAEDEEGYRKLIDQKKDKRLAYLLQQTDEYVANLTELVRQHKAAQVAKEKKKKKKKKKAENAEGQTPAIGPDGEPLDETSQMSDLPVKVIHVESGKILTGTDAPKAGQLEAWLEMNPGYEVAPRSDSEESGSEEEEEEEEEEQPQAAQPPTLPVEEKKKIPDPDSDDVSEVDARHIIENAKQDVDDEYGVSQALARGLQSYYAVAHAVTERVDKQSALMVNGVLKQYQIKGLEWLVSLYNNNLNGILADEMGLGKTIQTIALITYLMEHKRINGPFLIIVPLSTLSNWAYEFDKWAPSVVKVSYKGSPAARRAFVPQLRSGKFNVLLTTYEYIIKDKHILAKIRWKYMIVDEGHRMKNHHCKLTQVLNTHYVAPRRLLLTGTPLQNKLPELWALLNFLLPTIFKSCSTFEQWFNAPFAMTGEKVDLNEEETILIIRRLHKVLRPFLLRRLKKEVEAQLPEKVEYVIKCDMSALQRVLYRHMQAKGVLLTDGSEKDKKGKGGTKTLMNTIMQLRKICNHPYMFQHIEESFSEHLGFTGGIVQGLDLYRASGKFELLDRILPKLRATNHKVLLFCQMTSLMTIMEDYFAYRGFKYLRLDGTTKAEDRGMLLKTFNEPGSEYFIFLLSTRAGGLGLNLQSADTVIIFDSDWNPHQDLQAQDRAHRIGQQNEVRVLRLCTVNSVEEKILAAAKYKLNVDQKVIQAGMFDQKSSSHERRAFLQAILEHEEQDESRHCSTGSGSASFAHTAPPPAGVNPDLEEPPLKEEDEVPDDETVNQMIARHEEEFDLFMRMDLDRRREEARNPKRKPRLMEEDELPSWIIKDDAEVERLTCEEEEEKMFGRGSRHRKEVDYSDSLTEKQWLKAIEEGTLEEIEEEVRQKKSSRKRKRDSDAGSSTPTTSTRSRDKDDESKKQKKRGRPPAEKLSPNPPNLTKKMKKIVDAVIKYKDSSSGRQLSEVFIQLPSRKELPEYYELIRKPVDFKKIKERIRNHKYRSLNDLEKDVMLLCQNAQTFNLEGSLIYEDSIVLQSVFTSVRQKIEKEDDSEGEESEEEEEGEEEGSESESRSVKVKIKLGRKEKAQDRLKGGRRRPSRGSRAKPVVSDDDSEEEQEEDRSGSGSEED
inactive: [1] 0.078 | [2] 0.106 | [3] -0.008 | [5] 0.024 | [6] -0.315 | [7] 0.04 | [8] -0.046 | [9] -0.038 | [10] -0.116 | [11] -0.072 | [13] 0 | [14] 0.024 | [15] -0.068 | [16] -0.007 | [17] 0.136 | [18] -0.048 | [20] -0.012

STK17B (UniProt O94768)
Chain of UniProt O94768 (O94768 whole entry, looked up): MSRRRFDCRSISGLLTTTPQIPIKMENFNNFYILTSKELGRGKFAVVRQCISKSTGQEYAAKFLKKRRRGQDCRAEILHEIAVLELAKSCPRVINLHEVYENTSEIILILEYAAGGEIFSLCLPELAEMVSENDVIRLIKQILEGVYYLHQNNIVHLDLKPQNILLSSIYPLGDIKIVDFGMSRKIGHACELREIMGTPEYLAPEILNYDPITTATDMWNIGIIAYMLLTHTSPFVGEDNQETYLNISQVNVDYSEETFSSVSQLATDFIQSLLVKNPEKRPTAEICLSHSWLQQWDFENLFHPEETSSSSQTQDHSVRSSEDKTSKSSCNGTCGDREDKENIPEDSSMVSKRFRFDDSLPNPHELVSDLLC
inactive: [2] -0.466 | [3] 0.082 | [5] 0.642 | [8] 0.066 | [10] 0.094 | [13] -0.255 | [15] 0 | [18] -0.117

SMIM1 (UniProt B2RUZ4)
Chain of UniProt B2RUZ4 (B2RUZ4 whole entry, looked up): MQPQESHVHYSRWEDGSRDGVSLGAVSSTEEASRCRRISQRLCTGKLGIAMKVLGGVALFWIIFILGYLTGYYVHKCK
inactive: [1] -0.031 | [2] 0.123 | [3] 0.097 | [6] 0.226 | [7] -0.07 | [8] -0.149 | [9] 0.022 | [10] -0.279 | [11] 0.098 | [12] -0.028 | [13] -0.106 | [14] 0.121 | [16] 0.106 | [17] -0.019 | [18] 0.034 | [19] -0.021 | [20] 0.011

TAF1B (UniProt Q53T94)
inactive: [1] 0.175 | [2] -0.083 | [4] -0.024 | [5] 0.614 | [6] 0.073 | [7] -0.13 | [8] -0.177 | [9] -0.047 | [10] 0.016 | [11] 0.012 | [12] 0.062 | [13] -0.036 | [14] -0.058 | [15] 0.34 | [16] -0.157 | [17] 0.304 | [18] 0.017 | [19] -0.004 | [20] 0.134

SRC isoform 2 (UniProt P12931)
Chain of UniProt P12931 (P12931 whole entry, looked up): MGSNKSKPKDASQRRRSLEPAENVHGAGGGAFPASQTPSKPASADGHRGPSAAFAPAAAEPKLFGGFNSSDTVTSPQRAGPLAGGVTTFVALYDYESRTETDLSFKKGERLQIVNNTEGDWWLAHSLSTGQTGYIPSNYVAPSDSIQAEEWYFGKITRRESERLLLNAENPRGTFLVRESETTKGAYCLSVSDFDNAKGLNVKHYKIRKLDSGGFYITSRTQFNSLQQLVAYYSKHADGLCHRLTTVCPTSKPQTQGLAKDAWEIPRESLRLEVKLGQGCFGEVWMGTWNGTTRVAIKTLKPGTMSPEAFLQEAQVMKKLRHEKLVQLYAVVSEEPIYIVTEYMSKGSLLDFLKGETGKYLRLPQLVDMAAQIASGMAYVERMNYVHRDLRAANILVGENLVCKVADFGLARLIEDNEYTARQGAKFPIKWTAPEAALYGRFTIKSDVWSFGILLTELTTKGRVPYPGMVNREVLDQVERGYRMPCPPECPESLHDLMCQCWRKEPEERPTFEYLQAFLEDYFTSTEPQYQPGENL
inactive: [1] -0.035 | [2] 0.133 | [3] 0.118 | [5] -0.031 | [6] -0.171 | [7] 0.399 | [9] 0 | [11] -0.001 | [12] -0.078 | [14] 0.151 | [15] 0.001 | [16] 0.061 | [17] 0.098 | [19] -0.153 | [20] -0.015

SLC12A6 isoform 2 (UniProt Q9UHW9)
Chain of UniProt Q9UHW9 (Q9UHW9 whole entry, looked up): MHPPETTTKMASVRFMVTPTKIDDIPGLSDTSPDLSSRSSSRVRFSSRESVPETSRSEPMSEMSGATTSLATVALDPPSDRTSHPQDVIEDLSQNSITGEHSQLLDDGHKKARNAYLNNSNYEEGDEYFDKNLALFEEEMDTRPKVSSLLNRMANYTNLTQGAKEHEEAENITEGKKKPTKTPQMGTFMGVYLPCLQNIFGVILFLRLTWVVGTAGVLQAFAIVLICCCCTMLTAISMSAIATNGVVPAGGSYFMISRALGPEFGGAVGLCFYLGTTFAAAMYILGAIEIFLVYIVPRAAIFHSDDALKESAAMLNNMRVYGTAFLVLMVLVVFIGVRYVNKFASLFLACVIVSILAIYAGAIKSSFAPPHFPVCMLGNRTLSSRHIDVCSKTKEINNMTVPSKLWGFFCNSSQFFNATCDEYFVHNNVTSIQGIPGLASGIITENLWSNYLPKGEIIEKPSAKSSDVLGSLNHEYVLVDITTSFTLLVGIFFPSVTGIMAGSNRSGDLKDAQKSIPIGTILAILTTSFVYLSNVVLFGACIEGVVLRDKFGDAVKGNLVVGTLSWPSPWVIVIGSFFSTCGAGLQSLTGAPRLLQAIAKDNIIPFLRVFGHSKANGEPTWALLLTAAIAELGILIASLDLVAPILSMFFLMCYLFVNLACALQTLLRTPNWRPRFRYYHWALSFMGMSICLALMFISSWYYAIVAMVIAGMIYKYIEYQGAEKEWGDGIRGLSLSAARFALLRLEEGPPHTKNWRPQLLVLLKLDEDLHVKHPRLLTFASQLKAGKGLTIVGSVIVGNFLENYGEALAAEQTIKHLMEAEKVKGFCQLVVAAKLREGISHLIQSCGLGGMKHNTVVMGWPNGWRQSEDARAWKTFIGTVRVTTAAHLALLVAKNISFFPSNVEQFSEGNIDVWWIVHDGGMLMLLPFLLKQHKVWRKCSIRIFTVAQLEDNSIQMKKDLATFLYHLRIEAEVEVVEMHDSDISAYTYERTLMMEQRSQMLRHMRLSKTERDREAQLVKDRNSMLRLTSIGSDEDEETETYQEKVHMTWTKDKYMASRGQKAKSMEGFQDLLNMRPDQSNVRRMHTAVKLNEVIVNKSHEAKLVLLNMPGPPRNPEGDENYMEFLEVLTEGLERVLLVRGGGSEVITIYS
inactive: [2] -0.013 | [3] -0.149 | [5] -0.008 | [6] 0.031 | [7] 0.075 | [9] -0.106 | [11] -0.019 | [13] -0.051 | [15] -0.023 | [17] 0.068 | [18] 0.054

SMPD2 (UniProt O60906)
inactive: [1] -0.043 | [2] 0.088 | [3] -0.787 | [5] -0.034 | [6] 0.09 | [7] -0.22 | [9] -0.074 | [11] 0.015 | [14] 0.106 | [15] 0.107 | [16] -0.051 | [17] -0.031 | [20] 0.03
